GLP-1R agonist – GLP-1 receptor (human) agonism | HEK293 GLP-1R CRE-luciferase, luminescence, 4-6 h; cells express a hypersensitive GLP-1R form | Potency, µM (titrated, usually from 45.6 µM), for inactives: top-dose activation, hits mostly activators | hit rate 0.007% among 380,000; further: potency means the concentration at half of the fitted maximal effect; % of control where 0% means no effect
GLP-1R inv ag – inverse agonists of human GLP-1 receptor. HEK293 GLP-1R CRE-luciferase, luminescence, 24 h; GLP-1R form is constitutively active. P43220. Potency, µM (series often up to 38.3 µM), inactives show at the top dose activity change, negative = inhibition, actives largely listed as inhibitors. hit rate 1.6% among 410,000. AID 624417; further: potency means the concentration at half of the fitted maximal effect; on the % scale 0 is the no-effect control and ±100 the full control effect; nearly all actives have a fitted effect of over 55% in size
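GLP-1R inverse agonism mode: basal reporter luminescence in engineered HEK293 cells measured after one day of compound exposure at 37 deg C, with a 12 min room-temperature detection step.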
TRPML1 blocker – human mucolipin-1 channel inhibition; TRPML1-inducible cells, Ca2+ dye fluorescence, FDSS; stronger effect = lower value; inhibition of EC80 agonist-evoked calcium signal; activity change, negative = inhibition, % (concentration not given with the values); Q9GZU1; hit rate 0.02% among 390,000; in the data active means activity change below about -50%; inconclusive means between about -30% and that limit;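 further: stimulus is agonist 54-4 at its EC80 concentration; on the % scale 0 is the no-effect control and ±100 the full control effect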
Target sequence (Q9GZU1 whole entry, looked up): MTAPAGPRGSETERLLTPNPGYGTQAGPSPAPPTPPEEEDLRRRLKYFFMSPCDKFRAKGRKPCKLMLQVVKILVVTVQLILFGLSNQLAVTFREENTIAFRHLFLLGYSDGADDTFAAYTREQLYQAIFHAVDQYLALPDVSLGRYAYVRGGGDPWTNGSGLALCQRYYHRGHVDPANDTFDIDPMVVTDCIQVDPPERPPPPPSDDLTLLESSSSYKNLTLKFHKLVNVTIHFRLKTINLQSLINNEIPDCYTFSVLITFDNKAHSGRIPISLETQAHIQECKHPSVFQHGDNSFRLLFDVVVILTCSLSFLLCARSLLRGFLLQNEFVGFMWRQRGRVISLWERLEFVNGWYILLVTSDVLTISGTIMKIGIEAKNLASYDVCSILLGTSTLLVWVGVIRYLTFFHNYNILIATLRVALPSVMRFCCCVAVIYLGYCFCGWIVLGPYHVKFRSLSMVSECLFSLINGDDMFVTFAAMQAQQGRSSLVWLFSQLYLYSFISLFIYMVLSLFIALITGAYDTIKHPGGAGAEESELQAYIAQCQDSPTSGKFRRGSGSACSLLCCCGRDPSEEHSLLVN
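Tet-induced TRPML1-DL cells loaded with Ca8 no-wash calcium dye were read kinetically on FDSS. Compound addition was followed by EC80 agonist 54-4 (4 uM final); inhibition was read over 110 s.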
HEK293 tox – cytotoxicity in counter-screen for GLP-1R inverse agonists. HEK293 cAMP-luciferase reporter cells, luminescence, 24 h. Potency, µM (top dose mostly 38.3 µM), for inactives: at the top dose activity change, negative = inhibition, most hits filed as inhibitors. hit rate 0.13% among 410,000;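 further: loss of luciferase light is scored as toxicity; potency means the concentration at half of the fitted maximal effect; on the % scale 0 is the no-effect control and ±100 the full control effect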
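To flag toxic compounds, the library was rerun on cells for 24 hr at 37 deg C and 5% CO2. Viability-linked luminescence was captured 12 min after adding luciferase detection reagent.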
TRPML1 agonist – agonists of human TRPML1 channel | TRPML1-expressing cells, Ca2+ dye fluorescence, FDSS | hit rate 0.12% among 410,000 | activation, % (concentration not given with the values) | Q9GZU1; in the data active means activation above about 50%; inconclusive means mostly about 30% to 49%; further: 0% is about no effect
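In this qHTS format, compounds were pin-transferred onto Ca8-dye-loaded TRPML1-DL cells induced with Tet overnight, and intracellular Ca2+ fluorescence was recorded kinetically for 110 s after a 10 s baseline. A subsequent 4uM final 54-4 (EC80) addition followed by a second 110 s read served as the antagonist phase.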
Numbers without * were called inactive; ? = inconclusive; nt = no result shown. Hits are enriched below; roughly 1.8% of the tested compounds scored in any of these assays. Unless noted, the call rests on the fitted dose curve; in most records, active means well fitted curve in the direction sought with a large enough effect; inconclusive means small, poorly fitted or top-dose-only effect, or another doubt; inactive means no such curve, though single readings can be large; an effect the other way counts as inactive or inconclusive.

SMILES	GLP-1R agonist	GLP-1R inv ag	TRPML1 blocker	HEK293 tox	TRPML1 agonist
O=C(NCc1ccccc1)c1ccc(CN2CCC(Cc3ccccc3)CC2)cc1	7%	10µM*	14	-13%	3
Cc1ccc(CCNC(=O)CCN2N=C(c3ccc(C)cc3)CCC2=O)cc1	nt	-18%	1	3%	3
Cc1ccc(NC(=O)C2(c3ccccc3)CCCC2)nc1	0%	3.5µM*	1	-8%	-1
COc1ccc(CC(=O)Nc2oc(-c3ccccc3)c(-c3ccccc3)c2C#N)cc1OC	-1%	2.2µM*	18	-13%	3
Cc1c(Cl)cccc1NC(=O)Nc1nnc(N(C)Cc2ccccc2)s1	nt	-6%	-15	30%	58*
O=C(Cc1ccccc1)Nc1ccc(NC(=O)C2CCCCC2)nc1	5%	7.1µM*	-3	-16%	0
CC1(C)CSC(=NCc2ccccc2)N1C(=O)c1cccc([N+](=O)[O-])c1	-33%	?	-6	13%	94*
COCCCNC(=O)c1ccc2c(c1)N=C(C)c1c(C)ccc(C)c1S2	11%	-56%	-1	-25%	1
CCOC(=O)C1=CN(Cc2ccco2)S(=O)(=O)N(C)C1c1ccc2ccccc2c1 (configuration not stated)	2%	10µM*	-14	-11%	2
COc1ccc(-c2nc(C)c(CCNS(=O)(=O)c3cc(C)c(C)cc3C)s2)cc1	16%	?	24	4%	2
COc1cccc2cc(-c3nc4ccccc4[nH]3)c(=O)oc12	10%	22%	-5	87%	0
Cc1ccc(CN2CCN(CCCn3cnc4c(OCc5ccccc5)ncnc43)CC2)cc1	-3%	8.9µM*	-7	-19%	0
O=C(NCC1CCCO1)C(c1cccs1)N(Cc1ccccc1)C(=O)c1ccc(-c2ccccc2)[nH]1 (configuration not stated)	0%	?	-14	-25%	0
CN(C)CC(=O)Nc1ccc(Oc2ccc(Cl)cc2)cc1	15%	5µM*	3	9%	3
C/C(=N\NC(=O)c1ccc(Cl)c(Cl)c1)c1ccccn1	7%	?	-18	?	2
C[C@H](CO)N1C[C@H](C)[C@@H](CN(C)S(=O)(=O)c2ccc(F)cc2)Oc2c(NC(=O)Nc3ccc(C(F)(F)F)cc3)cccc2C1=O	-3%	?	2	-14%	0
CC1CN(C(=O)N2CCC(C(=O)N3CCN(c4ccccc4)CC3)CC2)c2cc(Cl)ccc2O1 (configuration not stated)	nt	?	14	-5%	1
Cc1cc(C)n(-c2nc3ccccc3c(=O)n2OCC#N)n1	20%	3.2µM*	-10	?	1
COc1ccccc1-c1nnc(C2CCN(C(=O)c3cccc(C)c3)CC2)o1	nt	-7%	14	-5%	0
CC1CC(C)(C)N(C(=O)CN2C(=O)c3ccccc3C2=O)c2ccccc21 (configuration not stated)	10%	?	-15	-9%	94*
COc1cccc(NC(=O)N2CCN(c3cccc(C)c3)C(C)C2)c1 (configuration not stated)	1%	10µM*	0	-8%	0
Cc1cccc2[nH]cc(/C=C3/C=Nc4ccccc43)c12	nt	nt	nt	nt	10
C=CCN(C)CC/C=C1\c2ccccc2CSc2ccccc21	0%	?	-2	?	0
Cc1onc(-c2ccccc2)c1C(=O)NNC(=S)NC(=O)c1ccc(Cl)cc1Cl	-2%	-15%	18	-7%	91*
COc1ccc(C2CC(=O)N(Cc3ccc(F)cc3)c3ccccc3S2)cc1OC (configuration not stated)	-6%	16%	-4	3%	4
SMILES	GLP-1R agonist	GLP-1R inv ag	TRPML1 blocker	HEK293 tox	TRPML1 agonist
CCn1c(SCC(=O)Nc2nccs2)nnc1-c1ccc(S(=O)(=O)N2CCCCCC2)cc1	-6%	-9%	0	-16%	1
Cc1ccc(OCCCCCCN2CCNCC2)c(Br)c1	-3%	2.8µM*	2	?	1
O=C1c2ccsc2SCCN1Cc1c(F)cccc1Cl	13%	13µM*	-15	1%	2
O=C(NCc1nnc(SCc2ccc(F)cc2)n1-c1ccc(F)cc1)C12CC3CC(CC(C3)C1)C2	2%	7.1µM*	-11	?	0
CCOC(=O)/C=C/c1ccc2c(c1)S(=O)(=O)N(C1CCCC1)[C@H]2CC(=O)OCC	nt	nt	nt	nt	2
CCCCc1nc(NCCNC(=O)c2ccco2)c(C#N)c2c1CSC(C)(C)C2	12%	-2%	2	-39%	-1
CC(C)CN(CC(C)C)C(=O)Nc1ccccc1F	11%	8.9µM*	3	30%	-1
Cc1cc(N(C)C)cc(C)c1/C=C/c1ccnc2ccccc12	nt	nt	nt	nt	4
COc1ccc(/C=C/c2onc(C)c2S(=O)(=O)N2CCC(C(=O)N3CCCCCC3)CC2)cc1	2%	5µM*	35	18%	1
O=C(CNc1ccccc1)N/N=C/c1ccc2c(c1)OCO2	-1%	?	26	-6%	1
CCCC[n+]1c(/C=C/c2c(OC)cc(OC)cc2OC)ccc2ccccc21	nt	nt	nt	nt	15
Cc1ccc2nc(-c3ccsc3)c(Nc3ccc(Cl)cc3)n2c1	nt	-23%	32	1%	3
Cc1ccc(/C=C2/SC(=S)N(CCCC(=O)Nc3ccc(O)cc3)C2=O)cc1	3%	?	8	-27%	-1
Cc1ccccc1NC(=O)N1CCc2c(sc3c2CCCC3)C1c1ccccc1 (configuration not stated)	nt	10µM*	-1	13%	14
CCCCCCCCN1[C@@H](CC(=O)O)c2ccc(/C=C/C(=O)O)cc2S1(=O)=O	nt	nt	nt	nt	0
O=C(NCCC1=CCCCC1)c1ccc(Cl)c(S(=O)(=O)N2CCCCC2)c1	8%	3.5µM*	-14	2%	0
C[n+]1ccnc2ccccc21	nt	nt	nt	nt	2
Cc1cccc(NC(=O)NCCc2c[nH]c3ccccc23)c1	3%	8.9µM*	28	-2%	3
COc1ccccc1NC(=O)N(Cc1ccccc1)c1ccccn1	1%	7.1µM*	40	13%	1
O=C(Cc1ccc(F)cc1)NCCS(=O)(=O)N1CCN(c2cccc(Cl)c2)CC1	0%	10µM*	5	2%	-1
O=C(N/N=C/c1cn(Cc2ccccc2)c2ccccc12)c1ccncc1	13%	?	14	0%	0
Fc1ccc(NC(=S)Nc2cc(-c3ccccc3)[nH]n2)cc1Cl	2%	?	4	13µM*	0

Compound activity (PubChem BioAssay)
